Experimental data taken from PubChem BioAssay (NCI).
About 83,000 compounds went through this panel and 20% of them were active in at least one assay; those are over-represented in the sample as a whole.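 Each cell line was grown in a 96-well plate and treated with one concentration of compound for 48 hours. Values below 10 were considered active.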 Values without a mark were called inactive. Active and inactive are the calls of the source.

How the values were obtained:
Experiment in all cases: NCI-60 one-dose screen, 48 h (100 = growth as untreated, 0 = no growth, -100 = all killed)
Conditions in all cases: 10 µM unless noted
HCT-15 colon = tested on: HCT-15 colon
HT29 colon = tested on: HT29 colon
SNB-75 CNS = tested on: SNB-75 CNS
SNB-19 CNS = tested on: SNB-19 CNS
U251 CNS = tested on: U251 CNS
PC-3 prostate = tested on: PC-3 prostate
SK-MEL-5 melanoma = tested on: SK-MEL-5 melanoma
UACC-62 melanoma = tested on: UACC-62 melanoma
LOX IMVI melanoma = tested on: LOX IMVI melanoma
SK-MEL-28 melanoma = tested on: SK-MEL-28 melanoma
SK-MEL-2 melanoma = tested on: SK-MEL-2 melanoma
EKVX NSCLC = tested on: EKVX NSCLC
SN12C renal = tested on: SN12C renal
UO-31 renal = tested on: UO-31 renal
TK-10 renal = tested on: TK-10 renal
ACHN renal = tested on: ACHN renal
CAKI-1 renal = tested on: CAKI-1 renal
A498 renal = tested on: A498 renal
CCRF-CEM leukemia = tested on: CCRF-CEM leukemia
MOLT-4 leukemia = tested on: MOLT-4 leukemia

SMILES | growth (HCT-15 colon) | growth (HT29 colon) | growth (SNB-75 CNS) | growth (SNB-19 CNS) | growth (U251 CNS) | growth (PC-3 prostate) | growth (SK-MEL-5 melanoma) | growth (UACC-62 melanoma) | growth (LOX IMVI melanoma) | growth (SK-MEL-28 melanoma) | growth (SK-MEL-2 melanoma) | growth (EKVX NSCLC) | growth (SN12C renal) | growth (UO-31 renal) | growth (TK-10 renal) | growth (ACHN renal) | growth (CAKI-1 renal) | growth (A498 renal) | growth (CCRF-CEM leukemia) | growth (MOLT-4 leukemia)
CCOC(=O)CCCn1c(-c2ccccc2)cc(-c2ccccc2)c(C#N)c1=O | 82.3% | 88.1% | 71.2% | 93.5% | 98.7% | 63.8% | 92.7% | 59% | 84.7% | 88.7% | 94.8% | 93.4% | 84.6% | 71.5% | 113% | 94.7% | 57.3% | 25.7% | 88.4% | 82.1%
CC(=O)c1c(C)nc2ccccc2c1/C=C/c1cccc(C)c1 | 31.3% | 18.5% | 60% | 74.1% | 49.8% | 65.8% | 54.3% | 47.8% | 42% | 75% | 36.2% | 71.5% | 67.7% | 56.4% | 79.9% | 73.7% | 46.3% | 50.1% | 54.4% | 31%
COc1ccc(S(=O)(=O)Nc2cc(Sc3cccc4cccnc34)c(O)c3ccccc23)cc1 | 10.9% | -37.8% (active) | 62.5% | 43% | 4.81% (active) | 26.3% | -32.7% (active) | -28.1% (active) | -55.8% (active) | -2.3% (active) | 5.09% (active) | 36.7% | 17.2% | 27.4% | 23.4% | 7.43% (active) | 20% | 65.2% | 13.4% | -4.51% (active)
COc1ccc(NC(=O)Nc2ccccc2CNc2nc(Nc3ccc(OCCN4CCCC4)cc3)ncc2Cl)cc1 | 5.09% (active) | 3.08% (active) | -47.8% (active) | 33.9% | -15.2% (active) | 23.3% | -40.6% (active) | -53.4% (active) | -99% (active) | -77.7% (active) | -20.2% (active) | 55.4% | -44.2% (active) | -86% (active) | 1.49% (active) | -94.7% (active) | -79.1% (active) | 51.9% | 1.9% (active) | 1.79% (active)
COc1ccc(N2CCN(S(=O)(=O)c3oc(-c4ccccc4)nc3C#N)CC2)cc1 | 9.51% (active) | 50.6% | 93.4% | 92.2% | 88.2% | 92% | 81.2% | 85.5% | 4.64% (active) | 98.6% | 72.4% | 118% | 68.9% | 85.9% | 71.6% | 79.2% | 107% | 128% | 4.32% (active) | 3.95% (active)
O=C(NNc1ccccc1)c1ncc[nH]1 | 34.8% | 54.9% | 85.2% | 96.5% | 78.6% | 71.9% | 85% | 10.9% | 1.27% (active) | 40.7% | 78.2% | 60.2% | 72% | 12.3% | 77.9% | 14.5% | 3.43% (active) | 98.3% | 32.7% | 27.3%
CCOC(=O)C(=Cc1ccc(C#N)cc1)C(=O)OCC | -21% (active) | -39.7% (active) | 42.9% | 65.2% | 50.3% | 33.3% | 59.6% | 10.6% | -54.9% (active) | -17.7% (active) | 42.9% | 77.2% | 45.9% | -33.9% (active) | -1.52% (active) | -64.7% (active) | 48.6% | 82.3% | 2.95% (active) | 10.6%
Cn1ccnc1CN1CCSC(C(=O)Nc2ccccc2)C1 (stereo not given) | 95.4% | 95.1% | 79.5% | 93% | 93.1% | 92.3% | 95.4% | 87.7% | 98.7% | 100% | 102% | 106% | 91.4% | 89.2% | 101% | 93.2% | 89.2% | 97% | 80.9% | 94.3%
O=S(=O)(O)c1ccc(N=Nc2ccc(N=Nc3cccc4ccccc34)c(S(=O)(=O)O)c2)cc1 | 114% | 105% | 89.7% | 110% | 102% | 84.5% | 86.4% | 98.4% | 94.1% | 110% | 99.8% | 97% | 102% | 84.1% | 112% | 97.8% | 97% | 90.1% | 101% | 108%
Nc1nc(N)c2c(n1)NC(c1ccc(Cl)cc1)CC(c1cccc(Nc3ccncc3)c1)=N2 (stereo not given) | 71.5% | 21% | 67.2% | 61.8% | 34.6% | 38.2% | 52.1% | 69.2% | 25.4% | 72.2% | 76.3% | 62.1% | 53% | 90.6% | 113% | 73.5% | 73.7% | 81.1% | 32.7% | 38.1%
O=C1C(=C(O)c2ccccc2)C(=O)c2ccccc21 | 102% | 109% | 76.5% | 98.1% | 109% | 94.5% | 107% | 96% | 99% | 105% | 105% | 104% | 102% | 85.5% | 111% | 103% | 92.9% | 123% | 73.7% | 116%
C=C(C)[C@@H]1CC[C@]2(C)[C@H](CC(=O)N[C@H]3[C@@H]4C[C@](C)(C(=O)OC)CC[C@]4(C)CC[C@]32C)[C@@]1(C)CCC#N | 68.6% | 70.9% | 96.5% | 89% | 79.9% | 42.9% | 49.7% | 68.3% | 96.9% | 104% | 95.3% | 93.2% | 79.4% | 75.7% | 104% | 88% | 79.2% | 101% | 75.1% | 42.7%
CNC(=O)c1cc(Oc2ccc3nc(NC(=O)Nc4ccc(C(F)(F)F)cc4)sc3c2)ccn1 | 54.2% | 78.4% | 29.1% | 79.3% | 22.4% | 58.8% | 56.9% | 56% | 48.1% | 68.9% | 92.9% | 53.5% | 71.1% | 65% | 55.3% | 73.4% | 92% | 98.8% | 68.1% | 73.3%
O=C(Oc1ccc(CO[N+](=O)[O-])cc1)c1ccccc1 | -83% (active) | -60% (active) | -97.9% (active) | -78.8% (active) | -91.2% (active) | -91.7% (active) | -96.1% (active) | -76.3% (active) | -87.4% (active) | -71.9% (active) | -72.3% (active) | -99.9% (active) | -87.6% (active) | -90.4% (active) | -96.9% (active) | -84.7% (active) | -97% (active) | -71.5% (active) | -47.4% (active) | -50.1% (active)
